HCV inh: inhibitors of hepatitis C virus infection. Huh7.5.1 HCVcc-Cre infection, luciferase reporter, 44 h. Potency, µM (highest dose often 41.8 µM), without a hit: at the highest dose activity change, negative = inhibition, hits mostly inhibitors. actives 3.4% (n = 340,000); note: potency is the fitted concentration of half-maximal effect
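A cell-based infection assay in which seeded cells (1,000 per well) receive test compound after 4 h, are inoculated with HCVcc-Cre at approximately 0.5 moi, and are incubated 44 h before luminescence detection.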
Giardia FBPA inh: Giardia lamblia aldolase inhibition; purified Giardia FBPA; AID 2451; actives 0.71% (n = 290,000); Potency, µM (series often up to 59.6 µM), inactives show at the highest dose activity, negative = inhibition, usual class: inhibitors; A8B2U2; note: potency is the fitted concentration of half-maximal effect; nearly all actives have a fitted effect of over 55% in size
Target sequence (A8B2U2 whole entry, looked up): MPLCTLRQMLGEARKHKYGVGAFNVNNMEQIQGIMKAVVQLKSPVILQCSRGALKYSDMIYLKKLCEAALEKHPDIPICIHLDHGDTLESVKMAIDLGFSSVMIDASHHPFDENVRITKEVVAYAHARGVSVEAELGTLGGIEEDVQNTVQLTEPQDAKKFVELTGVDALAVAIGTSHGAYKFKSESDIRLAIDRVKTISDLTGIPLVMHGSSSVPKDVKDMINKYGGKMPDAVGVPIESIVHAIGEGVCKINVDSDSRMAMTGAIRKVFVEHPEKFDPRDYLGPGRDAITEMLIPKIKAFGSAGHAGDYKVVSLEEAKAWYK
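Giardia FBPA (40 nM reagent) was preincubated 10 min at RT with compound (up to 57.5 uM final), then substrate plus GAPDH/TPI/NAD/arsenate coupling system with diaphorase/resazurin was added; resorufin fluorescence (525/598 nm) was read after 20 min.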
HCMV inh: blocks human cytomegalovirus replication. HFF cells, HCMV-luciferase reporter, 72 h; stronger effect = lower value. actives 4.5% (n = 410,000). activity change, negative = inhibition, % at 57.5 µM; in the data active = activity change below about -60%; inconclusive = no clear call, values can overlap the other calls; inactive = above about -39%
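After 16 h attachment at 37C, HFF cells received test compound and HCMV-luciferase (1 PFU/cell); reporter luminescence read 72 h later, data normalized against buffer-only and known inhibitor Salinomycin.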
VACV Venus inh: inhibitors of vaccinia virus (Venus reporter); Potency, µM (doses to about 36.5 µM), for the others: at the highest dose activity change, negative = inhibition, hits mostly inhibitors; actives 0.46% (n = 330,000); Vaccinia virus Venus reporter expression, fluorescence; calls by dose curve; tested in A549 cells; note: potency is the fitted concentration of half-maximal effect; nearly all actives have a fitted effect of over 30% in size
FMDV inh: foot and mouth disease virus antiviral activity; FMDV antiviral cell-based qHTS; Potency, µM (top dose mostly 57.9 µM), for the others: top-dose activity change, negative = inhibition, most hits filed as inhibitors; actives 1.2% (n = 410,000); AID 1159524; calls by dose curve; tested in HEK293T cells; note: read-out not given here; potency is the fitted concentration of half-maximal effect; nearly all actives have a fitted effect of over 45% in size
Vaccinia mCherry: inhibitors of vaccinia virus infection (mCherry reporter signal); Vaccinia virus mCherry reporter infection, fluorescence; Potency, µM (highest dose often 36.5 µM), for the others: top-dose activity change, negative = inhibition, most hits filed as inhibitors; actives 0.63% (n = 310,000); calls by dose curve; tested in A549 cells; note: potency is the fitted concentration of half-maximal effect; nearly all actives have a fitted effect of over 35% in size
Numbers without * were called inactive; i = inactive; ? = inconclusive; . = no result given; ! = not active in a repeat; [ ] = dose if it differs, or a comment. A selection: hits, their analogues and other compounds. The true share with any hit is near 7.5%. Unless noted, calls come from the whole dose curve; as a rule, active = well fitted curve in the direction sought with a large enough effect; inconclusive = small, poorly fitted or top-dose-only effect, or another doubt; inactive = no such curve, though single readings can be large; an effect the other way counts as inactive or inconclusive. % is set by controls: 0 for no effect and ±100 for the full control effect.

SMILES	HCV inh	Giardia FBPA inh	HCMV inh	VACV Venus inh	FMDV inh	Vaccinia mCherry
CC1CCN(C(=O)C2CCN(c3ncnc4c3nc3n4CCCCC3)CC2)CC1	0.9%	.	?	.	?	.
Cc1ccc(-c2csc(NC(=O)CN3CCOCC3)n2)cc1	?	-9.4%	?	-18.5%	-11.7%	-5.5%
O=C1/C(=C/c2cccnc2)SC(=S)N1Cc1ccco1	-27.2%	.	?	22.7%	-27.3%	-5.4%
CCC(=O)N1c2ccc(S(=O)(=O)CCC(=O)NCc3ccc(OC)cc3)cc2CC1C (centres undefined)	.	.	6.8	-1.8%	-3.6%	2.7%
Cc1cc(C)c2c(N)c3ccccc3nc2n1	?	0.1%	-108.4*	.	-21.4%	.
CCc1cc2c(=O)n(Cc3ccco3)c(SCC(=O)NCC3CCCO3)nc2s1 (centres undefined)	10µM*	8.3%	?	-17.6%	25.1µM*	-15.9%
Cc1cc(NS(=O)(=O)c2ccc(NC(=O)COc3cc(C)c(Br)cc3C(C)C)cc2)no1	.	.	-5.4	-7.5%	-3.7%	-9.0%
C/C(=N\Nc1ccc(Cl)cc1)c1ccccn1	.	-17.9%	40.5	-6.8%	54.3%	i
CCc1ccc(NC(=O)c2ccc3c(c2)C(=O)N(CCOC)C3Nc2ccc(CC)cc2)cc1 (centres undefined)	-18.8%	6.8%	-89.9*	?	28.1%	-13.3%
O=C(Nc1nc2c(F)cc(F)cc2s1)C1CCN(C(=O)c2ccc(F)cc2)CC1	-19.8%	.	11.4	-2.1%	-12.0%	i
CCOC(=O)Cc1c(C)nc2c(-c3cccc(Br)c3)c[nH]n2c1=O	?	0.2%	-93.1*	-6.2%	-17.5%	i
CC(=O)OC1(C)CC(C)C(=O)C(C(O)CC2CC(=O)NC(=O)C2)C1 (centres undefined)	0.501µM*	.	-105.2*	0.1µM*	?	?
O=C(N/N=C/C1=C(N2CCOCC2)C(=C\c2ccccc2)/CC1)Nc1ccccc1	?	4.8%	-70.9*	-10.1%	-1.5%	i
c1ccc(-c2csc3ncnc(Sc4nnnn4-c4ccccc4)c23)cc1	.	.	.	-29.3%	.	?
CCOCCCNC(=S)N1CCN(c2nc(-c3ccc(F)cc3)cs2)CC1	11.2µM*	-8.0%	-84.8*	.	?	.
Cc1csc2nc(COc3ccccc3NC(=O)c3ccc(C(C)(C)C)cc3)cc(=O)n12	.	.	18.6	-11.6%	2.6%	-8.5%
CCNC(=O)NC(=O)C(C)Oc1ccc(Br)cc1Br (centres undefined)	?	-0.5%	9.9	-14.6%	35.6%	-10.1%
COc1cc(NC(=O)c2cc3c(C)nc4ccccc4c3o2)cc(OC)c1OC	?	-2.1%	-23.8	-23.1%	0.0%	8.6%
COc1ccc(-c2[nH]ncc2/C=C(/C#N)C(=O)NC2CCCCCC2)cc1	22.4µM*	0.6%	?	?	-7.5%	?
CCOC(=O)Cc1csc(NC(=O)Nc2ccc(Cl)cc2)n1	11.2µM*	-1.4%	2.8	-23.1%	?	-10.6%
CCOC(=O)C(NC(=O)c1ccccc1)(Nc1cccc(C)n1)C(F)(F)F (centres undefined)	-7.8%	-1.5%	?	6.1%	25.1%	0.6%
Cc1cc(NC(=O)CSc2nc(=O)n3cc(Cl)ccc3n2)no1	6.7%	.	-97.5*	5.6%	2.0%	-11.2%
CCOC(=O)N1CCN(Cc2ccc3c(c2)CN(C(=O)c2sc(C)nc2C)CCO3)CC1	.	.	.	-4.5%	?	-7.0%
Cc1ccc(C(=O)N2CCc3cc(CNS(=O)(=O)c4ccc(Cl)s4)ccc32)cc1	.	.	-9.4	?	-13.5%	?
CCCCCN=c1ccn(Cc2ccccc2)c2ccccc12	.	7.9%	.	.	39.8µM*	.
SMILES	HCV inh	Giardia FBPA inh	HCMV inh	VACV Venus inh	FMDV inh	Vaccinia mCherry
CC1=C(CC(=O)O)c2cc(F)ccc2/C1=C\c1ccc(S(C)=O)cc1 (centres undefined)	?	8.3%	?	-12.0%	-8.7%	-6.8%
CCC(=O)Nc1ccc(C2C(=O)c3ccccc3C2=O)cc1	2.82µM*	-15.7%	146.6	-8.9%	20µM*	i
CCc1ccc(N2C(=O)CS(=O)(=O)C23C(=O)N(Cc2ccccc2F)c2ccccc23)cc1 (centres undefined)	.	.	-6.6	-3.0%	-3.9%	-1.2%
COc1ccc(O)c(/C=N/Nc2nc(C)cc(-c3ccccc3)n2)c1	3.98µM*	.	-25.8	-11.7%[7.34 µM]	-19.1%	-14.4%[7.34 µM]
Cc1csc(=O)n1CCC(=O)OCc1nnc(-c2ccc(Cl)cc2)o1	6.1%	.	-24.8	-11.3%	-9.1%	-9.5%
COC(=O)c1cc2c(c3c4ccccc4n(S(=O)(=O)c4ccc(C)cc4)c13)C(=O)N(Cc1ccccc1)C2	.	.	-6.8	.	.	.
COc1cccc(NC(=O)N[C@H]2CC[C@@]34CCCN3C(=O)CCC[C@H]4[C@H]2C)c1	.	.	44.6	.	.	.
CCC1OC23CCCCC2C(C#N)(C(=N)O3)C1(C#N)C#N (centres undefined)	-11.7%	.	?	-8.5%	14.1µM*	.
CCCN(CCC)CCCNC(=O)Cn1cnc2sc(C)c(S(=O)(=O)N3CCCCC3)c2c1=O	11.8%	7.6%	-70.6*!	-6.1%	18.6%	-9.0%
O=C(Nc1cc(Cl)ccc1-n1cncn1)c1ccc([N+](=O)[O-])s1	7.94µM*	.	.	-22.9%	-16.4%	-8.8%
c1coc(CNc2ncnc3[nH]ncc23)c1	-17.8%	6.1%	-5.6	?	0.0%	6.31µM*!
Cc1ccc(NS(=O)(=O)c2ccc3c(c2)oc(=O)n3C)cc1C	?	10.1%	-100.7*	-22.4%	14.6%	-26.5%
O=C(NCCC1=CCCCC1)C1CCN(S(=O)(=O)c2cccc(C(F)(F)F)c2)CC1	11.2µM*	.	32.7	.	?	.
COc1cc(O)ccc1-c1nc2cc(C)ccn2c1Nc1ccccc1C	.	.	-13.6	-12.2%	?	-5.9%
CCOc1ccc(-n2c(-c3ccc(Br)cc3)c[n+]3c2CCCCC3)cc1	-13.9%	-0.1%	-98.9*	-5.1%	?	-17.8%
CC(=O)Nc1cccc(-c2ccnc3c2CC(C)(C(=O)Nc2cccnc2)O3)c1 (centres undefined)	.	.	14.8	-6.9%	0.0%	-13.0%
Cc1cc(Oc2ccc(Cl)cc2Cl)nc(C#N)n1	.	.	.	-29.6%	.	?
COc1ccc(/C=C/C(=O)N2CCC(C(N)=O)CC2)cc1S(=O)(=O)N1CCOCC1	19.7%	-2.1%	-3.8	-4.2%	22.0%	-10.3%

Screens: PubChem, National Center for Advancing Translational Sciences (NCATS)
